SMILES strings stand for the structures. Records with an inconclusive call do not appear. The source made the active and inactive calls. The call rests on the fitted dose curve; in most records, active means well fitted inhibition curve with a large enough effect; inconclusive means small, poorly fitted or top-dose-only effect; inactive means flat fitted curve, though single readings scatter.

For nine compounds, Potency results are on record in PubChem BioAssay (NCATS).

Assay [1] has as its target Luciferin 4-monooxygenase (Photinus pyralis) (UniProt P08659). In words: Biochemical firefly luciferase enzyme assay for NPC (AID 624030). Further: nearly all actives have a fitted effect of over 70% in size. In outline: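 Purified P. pyralis luciferase at 10 nM in 50 mM Tris Acetate (final), luminescence read within 5 minutes of enzyme addition to compounds. Activity normalised to PTC124 versus DMSO; concentration-response curves classed by r2, magnitude and activity.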

For the next assay, the system named is CP215. In words: qHTS profiling for inhibitors of Plasmodium falciparum proliferation (AID 504749). Further: nearly all actives have a fitted effect of over 60% in size. The settings on record: P. falciparum in erythrocytes, SYBR Green DNA, 72 h; series mostly up to 28.7 µM. In outline:
(§1)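 P. falciparum-infected erythrocytes (0.3% parasitemia, 2.5% hematocrit) incubated with compound 72 h at 37 C, 5% CO2. Parasite DNA detected by SYBR Green after lysis, overnight at room temperature; normalised to 0.29 uM artemisinin and DMSO.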
(In general: qHTS replaces the single test concentration by a dilution series.)

The next assay has as its system CP260. The description is as above. The settings on record: P. falciparum in erythrocytes, SYBR Green DNA, 72 h; series mostly up to 28.7 µM. In outline:
as §1

A further assay has as its system CP266. The description is as above. The settings on record: P. falciparum in erythrocytes, SYBR Green DNA, 72 h; series mostly up to 28.7 µM. In outline: as §1
Another assay relates to CP268. The description is as above. Conditions: P. falciparum in erythrocytes, SYBR Green DNA, 72 h; series mostly up to 28.7 µM. In outline: as §1
The test system of another assay is CP291. The description is as above. The settings on record: P. falciparum in erythrocytes, SYBR Green DNA, 72 h; series mostly up to 28.7 µM. In outline:
as §1

For another assay, the system named is CP297. The assay is described as above. Conditions: P. falciparum in erythrocytes, SYBR Green DNA, 72 h; series mostly up to 28.7 µM. In outline: as §1
The test system of the next assay is CP305. The description is as above. Conditions: P. falciparum in erythrocytes, SYBR Green DNA, 72 h; series mostly up to 28.7 µM. In outline:
as §1

For a further assay, the system named is DIV14. The description is as above. Conditions: P. falciparum in erythrocytes, SYBR Green DNA, 72 h; series mostly up to 28.7 µM. In outline: as §1
The next assay concerns DIV17. Described as above. Conditions: P. falciparum in erythrocytes, SYBR Green DNA, 72 h; series mostly up to 28.7 µM. In outline: as §1
The next assay relates to FAB9. Described as above. Conditions: P. falciparum in erythrocytes, SYBR Green DNA, 72 h; series mostly up to 28.7 µM. In outline: as §1
The subject of a further assay is GB4. Described as above. The settings on record: P. falciparum in erythrocytes, SYBR Green DNA, 72 h; series mostly up to 28.7 µM. In outline: as §1
Another assay has as its system HB3. Described as above. The settings on record: P. falciparum in erythrocytes, SYBR Green DNA, 72 h; series mostly up to 28.7 µM. In outline: as §1
The test system of a further assay is ICS. The description is as above. The settings on record: P. falciparum in erythrocytes, SYBR Green DNA, 72 h; series mostly up to 28.7 µM. In outline:
as §1

Another assay concerns JCK. The assay is described as above. Conditions: P. falciparum in erythrocytes, SYBR Green DNA, 72 h; series mostly up to 28.7 µM. In outline:
as §1

The subject of a further assay is P93_24. The description is as above. The settings on record: P. falciparum in erythrocytes, SYBR Green DNA, 72 h; series mostly up to 28.7 µM. In outline:
as §1

In the next assay the test system is PC26. Described as above. Conditions: P. falciparum in erythrocytes, SYBR Green DNA, 72 h; series mostly up to 28.7 µM. In outline: as §1
In another assay the test system is PC49. The assay is described as above. The settings on record: P. falciparum in erythrocytes, SYBR Green DNA, 72 h; series mostly up to 28.7 µM. In outline: as §1
The next assay concerns TAB109. The assay is described as above. Conditions: P. falciparum in erythrocytes, SYBR Green DNA, 72 h; series mostly up to 28.7 µM. In outline: as §1
For a further assay, the system named is CP335. The assay is described as above. Conditions: P. falciparum in erythrocytes, SYBR Green DNA, 72 h; series mostly up to 28.7 µM. In outline: as §1
Potency means the concentration at half of the fitted maximal effect.

Chain of Luciferin 4-monooxygenase (Photinus pyralis) (P08659 whole entry, looked up): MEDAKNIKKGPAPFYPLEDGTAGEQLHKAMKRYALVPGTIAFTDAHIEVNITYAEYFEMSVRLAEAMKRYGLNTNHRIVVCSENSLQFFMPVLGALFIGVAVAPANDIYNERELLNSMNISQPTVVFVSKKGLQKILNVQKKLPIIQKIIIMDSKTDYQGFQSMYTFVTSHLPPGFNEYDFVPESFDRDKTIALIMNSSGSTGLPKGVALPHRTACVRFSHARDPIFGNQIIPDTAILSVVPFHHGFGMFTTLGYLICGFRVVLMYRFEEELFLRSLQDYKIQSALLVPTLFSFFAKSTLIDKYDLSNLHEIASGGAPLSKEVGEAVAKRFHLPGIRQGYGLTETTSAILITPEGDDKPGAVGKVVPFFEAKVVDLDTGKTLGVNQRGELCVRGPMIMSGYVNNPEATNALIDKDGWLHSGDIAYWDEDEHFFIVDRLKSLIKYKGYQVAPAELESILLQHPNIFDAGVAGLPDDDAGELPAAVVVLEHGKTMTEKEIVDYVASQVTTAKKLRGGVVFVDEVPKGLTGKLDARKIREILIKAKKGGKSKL

Take `COC1CC2CCC(C)[C@](O)(O2)C(=O)C(=O)N2CCCCC2C(=O)OC(C(C)CC2CCC(O)C(OC)C2)CC(=O)C(C)/C=C(/C)C(O)C(OC)C(=O)C(C)CC(C)C=CC=C/C=C\1C` (stereo partly drawn): the Potency entry in assay [1] is “inactive”. Further, the Potency was 1.51 µM (active) with CP215; 2.51 µM (active) in the assay with CP260; 6.75 µM (active) in the assay with CP266; 6.01 µM (active) in the assay with CP268; 4.78 µM (active) in the assay on CP291; 4.26 µM (active) with CP297. For the same compound, the Potency in the assay with CP305 is 5.36 µM (active); with DIV14, 1.51 µM (active); in the assay on DIV17, 1.69 µM (active); in the assay with FAB9, 8.91 µM (active); with GB4, 1.69 µM (active); in the assay on HB3, 2.51 µM (active). Also, the Potency in the assay on ICS was 0.891 µM (active); in the assay on JCK, 10 µM (active); in the assay on P93_24, 1.41 µM (active); in the assay on PC26 it was 3.79 µM (active); with PC49 it was 2.24 µM (active); in the assay on TAB109, 2.24 µM (active).

Regarding `CO/N=C(/C(=O)N[C@@H]1C(=O)N2C(C(=O)O)=C(C[n+]3ccc(N)n3CCO)CS[C@H]12)c1csc(N)n1`, the Potency result (in [1]; in the assay on CP215; with CP260; in the assay on CP266; with CP268; in the assay with CP291) was “inactive” in each case. The Potency result in the assay with CP297, in the assay on CP305, in the assay on CP335, with DIV14, in the assay with DIV17 and in the assay with FAB9 was “inactive” throughout. The Potency result in the assay with GB4, in the assay on HB3, with ICS, in the assay on JCK, in the assay on P93_24 and with PC26 was “inactive” each time. The Potency entry in the assay on PC49 and in the assay with TAB109 was “inactive” in each case.

As to `NC(=O)NC(CCC(=O)O)C(=O)O` (stereo not drawn), the Potency result (in assay [1]; in the assay with CP215; in the assay on CP260; in the assay on CP266; with CP268; in the assay on CP291) was “inactive” throughout. Also, the Potency entry with CP297, in the assay with CP305, in the assay with CP335, with DIV14, with DIV17 and with FAB9 was “inactive” in each case. In addition, the Potency entry in the assay with GB4, in the assay with HB3, with ICS, in the assay with JCK, in the assay with P93_24 and in the assay with PC49 was “inactive” in each case. For the same compound, the Potency result in the assay on TAB109 is “inactive”.

As for `OCC1OC(O)C(O)C(O)C1O` (stereo not drawn), the Potency result (in assay [1]; in the assay on CP215; in the assay with CP260; in the assay with CP266; in the assay on CP268; with CP305) was “inactive” each time. Further, the Potency result in the assay on CP335, with FAB9, with HB3, in the assay with ICS, in the assay with JCK and in the assay with P93_24 was “inactive” throughout. Further, the Potency result in the assay on PC49 and in the assay with TAB109 was “inactive” in each case.

As to `CO/N=C(/C(=O)N[C@@H]1C(=O)N2C(C(=O)O)=C(CSc3cnns3)CS[C@H]12)c1csc(N)n1`, the Potency entry (in assay [1]; in the assay on CP215; with CP260; in the assay on CP268; with CP291; in the assay on CP297) was “inactive” throughout. Moreover, the Potency entry with CP305, in the assay on CP335, in the assay with DIV14, in the assay on DIV17, in the assay with FAB9 and with GB4 was “inactive” each time. Also, the Potency result in the assay on HB3, in the assay on ICS, in the assay on JCK, in the assay on P93_24, with PC26 and with PC49 was “inactive” throughout.

For the compound `C=C[C@@]1(C)C[C@H](OC(=O)CSC(C)(C)CNC(=O)[C@@H](N)C(C)C)[C@@]2(C)C(C)CC[C@@]3(CCC(=O)[C@@H]32)[C@H](C)[C@H]1O` (stereo partly drawn), the Potency entry in assay [1] is “inactive”. Moreover, the Potency with CP215 was 1.69 µM (active); in the assay with CP260 it was 3.98 µM (active); with CP268, 3.01 µM (active); with CP291, 1.69 µM (active); in the assay on CP297, 2.39 µM (active); in the assay with CP305, 0.379 µM (active). Besides, the Potency with CP335 was 1.2 µM (active); in the assay on DIV14 it was 6.01 µM (active); in the assay on DIV17, 7.57 µM (active); in the assay with GB4 it was 3.79 µM (active); in the assay on ICS, 2.82 µM (active); in the assay with P93_24 it was 0.501 µM (active). Besides, the Potency in the assay on PC26 was 6.01 µM (active); in the assay with TAB109, 0.891 µM (active).

`O=C(O)Cc1sc(-c2ccc(Cl)cc2)nc1-c1ccccc1`: the Potency in assay [1] is 25.6 µM (active). For the same compound, the Potency result in the assay with CP260, with CP266, in the assay on CP268, with CP291, with CP297 and with CP305 was “inactive” in each case. In addition, the Potency entry in the assay with CP335, in the assay with DIV14, in the assay on DIV17, with FAB9, with GB4 and in the assay on HB3 was “inactive” throughout. Further, the Potency result in the assay with ICS, in the assay on JCK, in the assay on P93_24, in the assay with PC26, with PC49 and in the assay on TAB109 was “inactive” each time.

Consider `Cn1cc(C(=O)[C@@H]2CCc3[nH]cnc3C2)c2ccccc21`, for which the Potency entry (in [1]; with CP215; in the assay on CP260; in the assay with CP266; in the assay with CP268; in the assay with CP291) was “inactive” in each case. Besides, the Potency entry with CP297, with CP305, in the assay on CP335, in the assay with DIV14, with DIV17 and with FAB9 was “inactive” throughout. Also, the Potency entry with GB4, in the assay on HB3, with ICS, with JCK, in the assay on P93_24 and in the assay with PC26 was “inactive” in each case. Moreover, the Potency entry in the assay with PC49 and in the assay with TAB109 was “inactive” in each case.

For the compound `CC(=O)C1(O)Cc2c(O)c3c(c(O)c2C(OC2CC(N)C(O)C(C)O2)C1)C(=O)c1c(O)cccc1C3=O` (stereo not drawn), the Potency was 3.98 µM (active) with CP260; 15.1 µM (active) in the assay on CP266; 5.36 µM (active) with CP335; 5.36 µM (active) in the assay with DIV14; 5.36 µM (active) with DIV17; 11.2 µM (active) in the assay on FAB9. For the same compound, the Potency in the assay on GB4 is 6.75 µM (active); in the assay with HB3, 6.31 µM (active); in the assay on ICS, 3.55 µM (active); with JCK, 12.6 µM (active); in the assay with P93_24, 6.31 µM (active); in the assay on PC26, 5.36 µM (active). Further, the Potency in the assay with PC49 was 6.31 µM (active); with TAB109, 5.62 µM (active).
